Results taken from PubChem BioAssay (NCATS).
Records with an inconclusive call do not appear. Active and inactive are the calls of the source. The call rests on the fitted dose curve; in most records, active means well fitted curve in the direction sought with a large enough effect; inconclusive means small, poorly fitted or top-dose-only effect, or another doubt; inactive means no such curve, though single readings can be large; an effect the other way counts as inactive or inconclusive.

Columns and labels:
[1] = qHTS of pediatric cancer cell lines to identify multiple opportunities for drug repurposing: Primary screen for TC32 cells (AID 1347089); further: nearly all actives have a fitted effect of over 60% in size
In short: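 TC32 cells, 500-1,000/well in growth medium, compound-treated 48 h at 37 °C; viability from CellTiter-Glo luminescence. Primary screen: MIPE 11-point (0.78 nM–46 µM final), NPC 8-point (0.59 nM–46 µM final); confirmatory at 11-point dilutions.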

[2] = qHTS of pediatric cancer cell lines to identify multiple opportunities for drug repurposing: Primary screen for DAOY cells (AID 1347090); further: series mostly up to about 46 µM; nearly all actives have a fitted effect of over 55% in size
In short: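 Viability measured as metabolically active cells via CellTiter-Glo luminescence following 48 hours of compound exposure, 11-point dilutions in confirmatory testing. 500-1,000 cells/well plated 5 hours before dosing; controls were DMSO and 2.3 µM bortezomib.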

[3] = qHTS of pediatric cancer cell lines to identify multiple opportunities for drug repurposing: Primary screen for A673 cells (AID 1347092); further: nearly all actives have a fitted effect of over 45% in size
In short: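 A673 cells (500-1,000 cells/well) were treated 48 hours at 37 degrees C with compounds at 11-point (0.78 nM to 46 µM) or 8-point (0.59 nM to 46 µM) dilutions. Viability read by CellTiter-Glo luminescence; concentration-response curves fitted.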

[4] = qHTS of pediatric cancer cell lines to identify multiple opportunities for drug repurposing: Primary screen for NB-EBc1 cells (AID 1347095)
In short: (§1)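 Readout: CellTiter-Glo luminescence, 48 h treatment. Controls DMSO (neutral) and bortezomib 2.3 µM final (positive). Potency and efficacy taken from primary-screen concentration-response curves.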

[5] = qHTS of pediatric cancer cell lines to identify multiple opportunities for drug repurposing: Primary screen for U-2 OS cells (AID 1347096); further: nearly all actives have a fitted effect of over 50% in size
In short: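 Viability after 48 h compound treatment at 37C, 500-1,000 cells/well, read as ATP luminescence with CellTiter-Glo. Primary screens used 11-point (MIPE, 0.78 nM-46 µM) or 8-point (NPC, 0.59 nM-46 µM) final concentrations; follow-up screens used 11-point dilutions.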

[6] = qHTS of pediatric cancer cell lines to identify multiple opportunities for drug repurposing: Primary screen for SK-N-MC cells (AID 1347093); further: potency means the concentration at half of the fitted maximal effect
In short: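 Metabolically active cells were quantified by ATP-dependent luminescence (CellTiter-Glo, 15 min at room temperature) following 48 h treatment. Cells had been plated at 500-1,000 per well and settled for 5 h beforehand.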

[7] = qHTS of pediatric cancer cell lines to identify multiple opportunities for drug repurposing: Primary screen for BT-37 cells (AID 1347094); further: potency means the concentration at half of the fitted maximal effect
In short: as §1

[8] = qHTS of pediatric cancer cell lines to identify multiple opportunities for drug repurposing: Primary screen for Saos-2 cells (AID 1347097); further: nearly all actives have a fitted effect of over 40% in size; further: potency means the concentration at half of the fitted maximal effect
In short: as §1

[9] = qHTS of pediatric cancer cell lines to identify multiple opportunities for drug repurposing: Primary screen for SK-N-SH cells (AID 1347098); further: nearly all actives have a fitted effect of over 65% in size
In short: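 Cells (500-1,000/well) rested 5 h, then received compounds for 48 h; metabolically active cells were measured by CellTiter-Glo luminescence. Final concentrations spanned up to 46 µM (MIPE, 11-point) or 0.59 nM-46 µM (NPC, 8-point) in primary screens, 11-point in follow-ups.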

Measured: Potency

CCOC(=O)c1c(CSc2ccccc2)n(C)c2cc(Br)c(O)c(CN(C)C)c12
inactive: [1] | [2] | [3] | [4] | [5]

CCCCCCCCCCCCCC(=O)N[C@H](CO)[C@H](O)c1ccc([N+](=O)[O-])cc1
active: [6] 18.7 µM | [7] 13.7 µM | [8] 18.7 µM
inactive: [1] | [2] | [5]

Cc1cc2c(cc1C1(c3ccc(C(=O)O)cn3)CC1)C(C)(C)CCC2(C)C
not listed: [3] | [4]
inactive: all other assays above
